Assay results as given in the supplement of paper PMC8975748.
± gives the standard deviation of the averaged measurements.

How the values were obtained:
[1] = tested on: Saccharomyces cerevisiae BY4741 SeMeCo community; experiment: mean cell size (pixel area) (pixels); higher = larger cells; details: 10 µM; 24 h; SM minimal medium
In short: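 In this assay, mean cell pixel area per well was obtained from automated confocal images of paraformaldehyde-fixed yeast analysed in Harmony. The cells were a Saccharomyces cerevisiae BY4741 community with four plasmids, each complementing one auxotrophy and carrying a fluorescent marker, grown for 24 h in SM medium with drug at a final 10 µM in 384-well plates. Values are averaged across 3 replicates. Same SeMeCo high-content imaging drug screen: Selleck FDA-approved drugs at 10 µM, 24 h in SM medium, 384-well plates, 3 replicates.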

[2] = tested on: Saccharomyces cerevisiae BY4741 SeMeCo community; experiment: z-score of prototroph abundance vs DMSO median; higher = larger share of this subpopulation than in DMSO controls; details: 10 µM; 24 h; SM minimal medium; subpopulation (auxotrophy): Prototroph
In short: (§1)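 Subpopulation abundance was reported as a z-score against the median of vehicle wells. The Saccharomyces cerevisiae BY4741 community, carrying four plasmids that each restored one auxotrophy and encoded a distinct fluorescent protein, was grown 24 h in minimal SM medium in 384-well plates holding library drugs at 10 µM final. Cells were paraformaldehyde-fixed and imaged by automated confocal microscopy, with single-auxotroph fluorescent strains used for thresholds and autofluorescence correction.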

[3] = tested on: Saccharomyces cerevisiae BY4741 SeMeCo community; experiment: z-score of subpopulation abundance vs DMSO median, subpopulation auxotrophic for M; higher = larger share of this subpopulation than in DMSO controls; details: 10 µM; 24 h; SM minimal medium; subpopulation (auxotrophy): M
In short: as §1

[4] = tested on: Saccharomyces cerevisiae BY4741 SeMeCo community; experiment: z-score of subpopulation abundance vs DMSO median, subpopulation auxotrophic for L; higher = larger share of this subpopulation than in DMSO controls; details: 10 µM; 24 h; SM minimal medium; subpopulation (auxotrophy): L
In short: as §1

[5] = tested on: Saccharomyces cerevisiae BY4741 SeMeCo community; experiment: z-score of subpopulation abundance vs DMSO median, subpopulation auxotrophic for U; higher = larger share of this subpopulation than in DMSO controls; details: 10 µM; 24 h; SM minimal medium; subpopulation (auxotrophy): U
In short: as §1

[6] = tested on: Saccharomyces cerevisiae BY4741 SeMeCo community; experiment: z-score of subpopulation abundance vs DMSO median, subpopulation auxotrophic for H; higher = larger share of this subpopulation than in DMSO controls; details: 10 µM; 24 h; SM minimal medium; subpopulation (auxotrophy): H
In short: as §1

[7] = tested on: Saccharomyces cerevisiae BY4741 SeMeCo community; experiment: z-score of subpopulation abundance vs DMSO median, subpopulation auxotrophic for LU; higher = larger share of this subpopulation than in DMSO controls; details: 10 µM; 24 h; SM minimal medium; subpopulation (auxotrophy): LU
In short: as §1

[8] = tested on: Saccharomyces cerevisiae BY4741 SeMeCo community; experiment: z-score of subpopulation abundance vs DMSO median, subpopulation auxotrophic for LM; higher = larger share of this subpopulation than in DMSO controls; details: 10 µM; 24 h; SM minimal medium; subpopulation (auxotrophy): LM
In short: as §1

[9] = tested on: Saccharomyces cerevisiae BY4741 SeMeCo community; experiment: z-score of subpopulation abundance vs DMSO median, subpopulation auxotrophic for HM; higher = larger share of this subpopulation than in DMSO controls; details: 10 µM; 24 h; SM minimal medium; subpopulation (auxotrophy): HM
In short: as §1

[10] = tested on: Saccharomyces cerevisiae BY4741 SeMeCo community; experiment: z-score of subpopulation abundance vs DMSO median, subpopulation auxotrophic for HU; higher = larger share of this subpopulation than in DMSO controls; details: 10 µM; 24 h; SM minimal medium; subpopulation (auxotrophy): HU
In short: as §1

[11] = tested on: Saccharomyces cerevisiae BY4741 SeMeCo community; experiment: z-score of subpopulation abundance vs DMSO median, subpopulation auxotrophic for UM; higher = larger share of this subpopulation than in DMSO controls; details: 10 µM; 24 h; SM minimal medium; subpopulation (auxotrophy): UM
In short: as §1

[12] = tested on: Saccharomyces cerevisiae BY4741 SeMeCo community; experiment: z-score of subpopulation abundance vs DMSO median, subpopulation auxotrophic for HL; higher = larger share of this subpopulation than in DMSO controls; details: 10 µM; 24 h; SM minimal medium; subpopulation (auxotrophy): HL
In short: as §1

[13] = tested on: Saccharomyces cerevisiae BY4741 SeMeCo community; experiment: z-score of subpopulation abundance vs DMSO median, subpopulation auxotrophic for HLU; higher = larger share of this subpopulation than in DMSO controls; details: 10 µM; 24 h; SM minimal medium; subpopulation (auxotrophy): HLU
In short: as §1

[14] = tested on: Saccharomyces cerevisiae BY4741 SeMeCo community; experiment: z-score of subpopulation abundance vs DMSO median, subpopulation auxotrophic for HLM; higher = larger share of this subpopulation than in DMSO controls; details: 10 µM; 24 h; SM minimal medium; subpopulation (auxotrophy): HLM
In short: as §1

[15] = tested on: Saccharomyces cerevisiae BY4741 SeMeCo community; experiment: z-score of subpopulation abundance vs DMSO median, subpopulation auxotrophic for HUM; higher = larger share of this subpopulation than in DMSO controls; details: 10 µM; 24 h; SM minimal medium; subpopulation (auxotrophy): HUM
In short: as §1

[16] = tested on: Saccharomyces cerevisiae BY4741 SeMeCo community; experiment: z-score of subpopulation abundance vs DMSO median, subpopulation auxotrophic for LUM; higher = larger share of this subpopulation than in DMSO controls; details: 10 µM; 24 h; SM minimal medium; subpopulation (auxotrophy): LUM
In short: as §1

[17] = tested on: Saccharomyces cerevisiae BY4741 SeMeCo community; experiment: z-score of subpopulation abundance vs DMSO median, subpopulation auxotrophic for HLUM; higher = larger share of this subpopulation than in DMSO controls; details: 10 µM; 24 h; SM minimal medium; subpopulation (auxotrophy): HLUM
In short: as §1

Compound | mean cell size [1] | z-score of prototroph abundance [2] | z-score of subpopulation abundance [3] | z-score of subpopulation abundance [4] | z-score of subpopulation abundance [5] | z-score of subpopulation abundance [6] | z-score of subpopulation abundance [7] | z-score of subpopulation abundance [8] | z-score of subpopulation abundance [9] | z-score of subpopulation abundance [10] | z-score of subpopulation abundance [11] | z-score of subpopulation abundance [12] | z-score of subpopulation abundance [13] | z-score of subpopulation abundance [14] | z-score of subpopulation abundance [15] | z-score of subpopulation abundance [16] | z-score of subpopulation abundance [17]
Clc1ccc(C(Cn2ccnc2)OCc2csc3c(Cl)cccc23)c(Cl)c1 (stereo unspecified) [Sertaconazole nitrate] | 12.5 ± 0.29 | -8.82 | -9.36 | 1.38 | 0.4 | 36.6 | 1.93 | -3.39 | 0.2 | 14.5 | -2.33 | 16.1 | 11.1 | 28.5 | 3.4 | 2.6 | 28.5
COc1cc(N)c(Cl)cc1C(=O)NC1CCN(CCCOc2ccc(F)cc2)CC1OC (stereo unspecified) [Cisapride hydrate] | 12.52 ± 0.044 | -0.46 | 0.32 | -0.75 | 0.95 |  | 0.83 | -0.23 | 0.29 | 1.34 | 0.98 | -0.17 | 0.05 | 0.12 | 0.84 | -0.28 | -0.3
Cc1cc(=O)n(-c2ccccc2)n1C [Antipyrine] | 12.6 ± 0.13 | 0.87 | 0.62 | -0.59 | -0.44 |  | -0.69 | -0.72 | -0.59 | -0.64 | -1.23 | -0.85 | -0.53 | -0.18 | -0.77 | 0.02 | -0.47
OC(Cn1cncn1)(Cn1cncn1)c1ccc(F)cc1F [Fluconazole] | 11.98 ± 0.059 | 2.13 | -1.85 | -0.88 | -0.29 | -2.16 | -1.41 | -0.76 | -1.78 | -1.49 | -0.52 | -1.18 | -1.51 | -1.07 | -1.16 | -0.64 | -1.38
C[C@@H]1C/C=C/C=C/C=C/C=C/[C@H](O[C@@H]2O[C@H](C)[C@@H](O)[C@H](N)[C@@H]2O)C[C@@H]2O[C@](O)(C[C@@H](O)C[C@H]3O[C@@H]3/C=C/C(=O)O1)C[C@H](O)[C@H]2C(=O)O [Natamycin] | 12.31 ± 0.094 | -16.3 | -8.99 | 1.74 | 4.12 | 12.5 | 8.63 | 2.04 | 8.62 | 33.6 | 9.97 | 22.5 | 22.7 | 38.1 | 25.6 | 14.5 | 40.5
CCc1cccc2c3c([nH]c12)C(CC)(CC(=O)O)OCC3 (stereo unspecified) [Etodolac] | 12.5 ± 0.19 | 1.07 | -0.55 | -0.55 | 0.62 | -0.66 | 0.31 | 0.26 | -0.61 | -0.8 | -0.43 | -0.44 | -0.48 | -0.82 | -0.52 | -0.9 | -0.89
CC[C@H](C)C(=O)O[C@H]1CCC=C2C=C[C@H](C)[C@H](CC[C@@H]3C[C@@H](O)CC(=O)O3)[C@H]21 [Mevastatin] | 11.6 ± 0.14 | 0.08 | -0.77 | -0.41 | 0.22 | -0.21 | 0.06 | -0.31 | -0.1 | 0.2 | 0.52 | 0.72 | 0.15 | -0.6 | -0.29 | -0.11 | -0.71
CN1CCN(c2c(F)cc3c(=O)c(C(=O)O)cn4c3c2OCN4C)CC1 [Marbofloxacin] | 12.1 ± 0.38 | 0.49 | 0.52 | -1.17 | 0.59 | -1.41 | 0.12 | -0.36 | -0.43 | -0.06 | -0.02 | -0.85 | -0.27 | -0.54 | 0.33 | -0.82 | -0.72
CN1CCN(C2=Nc3ccccc3Oc3ccc(Cl)cc32)CC1 [Loxapine Succinate] | 12.4 ± 0.17 | -0.71 | -0.12 | 1.71 | 0.78 | 0.08 | 1.85 | 0.87 | 0.14 | 0.53 | 0.97 | 1.02 | 0.59 | 0.21 | -0.1 | 1.15 | 0.78
C#C[C@]1(O)CC[C@H]2[C@@H]3CCc4cc(OC)ccc4[C@H]3CC[C@@]21C [Mestranol] | 12.4 ± 0.25 | 0.82 | -1.19 | 0.33 | -0.41 |  | -0.19 | -0.14 | -0.5 | -0.49 | -0.68 |  | -0.61 | -0.48 | -0.58 | -0.31 | 0.02
CCOC(=O)C1=C(COCCN)NC(C)=C(C(=O)OC)C1c1ccccc1Cl (stereo unspecified) [Amlodipine] | 13 ± 0.37 | 2.13 | 3.04 | 4.02 | -7 |  | -7.07 | 8.35 | 4.86 | -7.36 | -8.26 | 5.86 | -3.87 | 9.49 | -6.23 | -4.72 | -1.8
Nc1ccc2cc3ccc(N)cc3nc2c1 [Proflavine] | 12.11 ± 0.034 | 6.61 | 2.16 | -7.48 | -7.03 | 4.14 | -7.09 | -5.35 | 2.14 | -6.17 | -7.18 | -3.92 | -4.19 | -2.42 | -4.57 | -4.39 | -1.99
COC(=O)Nc1nc2cc([S+]([O-])c3ccccc3)ccc2[nH]1 (stereo unspecified) [Oxfendazole] | 12.59 ± 0.1 | 0.13 | 0.39 | -1.92 | 1.29 | 0.08 | 0.48 | -1.48 | -0.28 | 0.76 | 0.53 | 0 | -0.7 | -0.75 | 0.73 | -0.67 | -1.07
